# Results taken from the supplement of paper PMC11732987, “Enantioselective OTUD7B fragment discovery through chemoproteomics screening and high-throughput optimisation” (Communications Chemistry, 2025).
# Values without a mark were called inactive.
# Tests used:
# Assay in all cases: log2 ratio of Biotin-Ahx-Ub-VS probe labelling (fragment/DMSO); higher = less target engagement (more negative = stronger competition), active = hit call of the paper (q ≤ 0.05, log2 ratio ≤ -1)
# Conditions in all cases: compound concentration: 200 uM; treatment time: 3 h
# USP19 = molecular target: T1, USP19 (UniProt O94966)
# T1 sequence (whole entry): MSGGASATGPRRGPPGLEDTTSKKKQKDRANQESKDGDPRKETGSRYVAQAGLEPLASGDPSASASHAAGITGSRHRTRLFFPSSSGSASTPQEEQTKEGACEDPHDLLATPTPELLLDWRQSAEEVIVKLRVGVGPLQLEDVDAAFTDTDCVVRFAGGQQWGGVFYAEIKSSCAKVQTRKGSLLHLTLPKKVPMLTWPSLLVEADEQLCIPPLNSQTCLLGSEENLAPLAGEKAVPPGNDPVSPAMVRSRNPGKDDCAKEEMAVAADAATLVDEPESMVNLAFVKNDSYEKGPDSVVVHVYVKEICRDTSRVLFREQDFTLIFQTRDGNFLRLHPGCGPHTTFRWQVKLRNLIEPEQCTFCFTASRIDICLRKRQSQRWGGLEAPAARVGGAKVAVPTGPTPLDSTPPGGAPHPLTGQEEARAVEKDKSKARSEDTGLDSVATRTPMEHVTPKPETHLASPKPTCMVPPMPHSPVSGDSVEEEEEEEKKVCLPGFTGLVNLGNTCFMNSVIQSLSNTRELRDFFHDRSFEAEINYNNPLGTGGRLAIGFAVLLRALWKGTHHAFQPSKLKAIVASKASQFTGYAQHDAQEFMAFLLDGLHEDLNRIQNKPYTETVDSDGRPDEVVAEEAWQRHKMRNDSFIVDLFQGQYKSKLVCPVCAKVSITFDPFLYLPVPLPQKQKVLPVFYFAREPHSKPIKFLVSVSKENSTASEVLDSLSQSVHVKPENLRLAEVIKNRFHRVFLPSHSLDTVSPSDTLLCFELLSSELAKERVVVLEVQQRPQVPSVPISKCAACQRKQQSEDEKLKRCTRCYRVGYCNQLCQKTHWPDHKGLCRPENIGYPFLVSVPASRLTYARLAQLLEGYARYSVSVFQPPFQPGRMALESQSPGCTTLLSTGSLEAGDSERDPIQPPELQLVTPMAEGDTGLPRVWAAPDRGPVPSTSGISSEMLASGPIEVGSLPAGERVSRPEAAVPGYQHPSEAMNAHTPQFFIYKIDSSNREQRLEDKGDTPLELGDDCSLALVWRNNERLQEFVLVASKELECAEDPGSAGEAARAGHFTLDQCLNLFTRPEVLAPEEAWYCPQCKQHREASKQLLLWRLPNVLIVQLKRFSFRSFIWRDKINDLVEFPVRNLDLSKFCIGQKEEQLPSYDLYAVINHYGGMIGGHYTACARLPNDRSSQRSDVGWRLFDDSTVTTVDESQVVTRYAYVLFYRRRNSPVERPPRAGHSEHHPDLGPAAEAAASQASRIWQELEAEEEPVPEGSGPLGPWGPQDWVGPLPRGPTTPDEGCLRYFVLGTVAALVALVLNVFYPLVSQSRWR
# How it was run: (§1)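 Triplicate samples of HEK293T lysate, 495 µg each, received fragment at 200 µM or vehicle for 3 h, followed by Biotin-Ahx-Ub-VS (0.5 µM final) for 1 h. After NeutrAvidin enrichment of labelled DUBs and LysC/trypsin digestion, peptides were run by diaPASEF LC-MS/MS. The values are average log2 fragment/vehicle ratios from global-median-normalised Spectronaut label-free quantities, tested by unpaired t-test on proteins having ≥2 unique peptides.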
# USP22 = molecular target: T2, USP22 (UniProt Q9UPT9)
# T2 sequence (whole entry): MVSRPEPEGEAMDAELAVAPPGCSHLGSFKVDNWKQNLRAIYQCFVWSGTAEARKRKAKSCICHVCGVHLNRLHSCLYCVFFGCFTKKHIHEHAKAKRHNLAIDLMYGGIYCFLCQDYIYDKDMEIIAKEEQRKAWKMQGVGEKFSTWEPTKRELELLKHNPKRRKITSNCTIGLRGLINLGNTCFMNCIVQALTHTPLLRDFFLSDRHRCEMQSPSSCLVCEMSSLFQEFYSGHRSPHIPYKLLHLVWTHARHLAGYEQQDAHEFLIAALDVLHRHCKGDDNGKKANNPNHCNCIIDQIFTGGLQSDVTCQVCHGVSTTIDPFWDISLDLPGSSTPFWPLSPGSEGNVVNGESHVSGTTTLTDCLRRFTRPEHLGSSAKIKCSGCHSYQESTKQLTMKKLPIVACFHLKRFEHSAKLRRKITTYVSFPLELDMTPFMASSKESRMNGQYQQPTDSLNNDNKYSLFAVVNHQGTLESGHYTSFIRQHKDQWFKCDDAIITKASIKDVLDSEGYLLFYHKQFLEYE
# How it was run: as §1
# USP24 = USP24 (UniProt Q9UPU5)
# How it was run: as §1
# USP25 = molecular target: T3, USP25 (UniProt Q9UHP3)
# T3 sequence (whole entry): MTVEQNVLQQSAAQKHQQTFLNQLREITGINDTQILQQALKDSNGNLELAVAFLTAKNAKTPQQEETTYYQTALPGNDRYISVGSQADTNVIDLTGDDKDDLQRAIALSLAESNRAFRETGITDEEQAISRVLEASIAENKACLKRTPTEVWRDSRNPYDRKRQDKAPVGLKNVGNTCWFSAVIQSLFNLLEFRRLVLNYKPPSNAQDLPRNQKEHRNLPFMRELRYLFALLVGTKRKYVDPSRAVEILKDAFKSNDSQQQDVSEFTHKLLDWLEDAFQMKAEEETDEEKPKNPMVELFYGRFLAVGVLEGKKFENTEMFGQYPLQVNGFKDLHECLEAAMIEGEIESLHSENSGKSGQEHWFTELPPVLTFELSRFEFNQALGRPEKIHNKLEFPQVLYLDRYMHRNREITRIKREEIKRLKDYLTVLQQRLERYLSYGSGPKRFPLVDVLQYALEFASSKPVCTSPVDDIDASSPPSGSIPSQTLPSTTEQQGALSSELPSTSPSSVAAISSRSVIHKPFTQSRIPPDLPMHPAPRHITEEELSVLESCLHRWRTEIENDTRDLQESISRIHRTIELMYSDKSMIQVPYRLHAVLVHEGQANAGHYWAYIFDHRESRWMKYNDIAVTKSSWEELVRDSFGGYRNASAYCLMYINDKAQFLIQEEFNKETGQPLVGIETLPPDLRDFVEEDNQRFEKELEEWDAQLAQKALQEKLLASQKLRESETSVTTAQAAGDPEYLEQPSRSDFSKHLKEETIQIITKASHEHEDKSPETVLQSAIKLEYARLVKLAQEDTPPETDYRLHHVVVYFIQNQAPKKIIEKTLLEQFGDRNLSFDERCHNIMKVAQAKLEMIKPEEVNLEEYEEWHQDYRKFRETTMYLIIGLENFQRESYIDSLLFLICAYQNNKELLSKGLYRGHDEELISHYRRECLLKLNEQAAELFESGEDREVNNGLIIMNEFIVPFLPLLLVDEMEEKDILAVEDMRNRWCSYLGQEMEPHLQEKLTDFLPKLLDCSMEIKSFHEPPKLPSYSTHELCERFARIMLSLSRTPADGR
# How it was run: as §1
# USP28 = molecular target: T4, USP28 (UniProt Q96RU2)
# T4 sequence (whole entry): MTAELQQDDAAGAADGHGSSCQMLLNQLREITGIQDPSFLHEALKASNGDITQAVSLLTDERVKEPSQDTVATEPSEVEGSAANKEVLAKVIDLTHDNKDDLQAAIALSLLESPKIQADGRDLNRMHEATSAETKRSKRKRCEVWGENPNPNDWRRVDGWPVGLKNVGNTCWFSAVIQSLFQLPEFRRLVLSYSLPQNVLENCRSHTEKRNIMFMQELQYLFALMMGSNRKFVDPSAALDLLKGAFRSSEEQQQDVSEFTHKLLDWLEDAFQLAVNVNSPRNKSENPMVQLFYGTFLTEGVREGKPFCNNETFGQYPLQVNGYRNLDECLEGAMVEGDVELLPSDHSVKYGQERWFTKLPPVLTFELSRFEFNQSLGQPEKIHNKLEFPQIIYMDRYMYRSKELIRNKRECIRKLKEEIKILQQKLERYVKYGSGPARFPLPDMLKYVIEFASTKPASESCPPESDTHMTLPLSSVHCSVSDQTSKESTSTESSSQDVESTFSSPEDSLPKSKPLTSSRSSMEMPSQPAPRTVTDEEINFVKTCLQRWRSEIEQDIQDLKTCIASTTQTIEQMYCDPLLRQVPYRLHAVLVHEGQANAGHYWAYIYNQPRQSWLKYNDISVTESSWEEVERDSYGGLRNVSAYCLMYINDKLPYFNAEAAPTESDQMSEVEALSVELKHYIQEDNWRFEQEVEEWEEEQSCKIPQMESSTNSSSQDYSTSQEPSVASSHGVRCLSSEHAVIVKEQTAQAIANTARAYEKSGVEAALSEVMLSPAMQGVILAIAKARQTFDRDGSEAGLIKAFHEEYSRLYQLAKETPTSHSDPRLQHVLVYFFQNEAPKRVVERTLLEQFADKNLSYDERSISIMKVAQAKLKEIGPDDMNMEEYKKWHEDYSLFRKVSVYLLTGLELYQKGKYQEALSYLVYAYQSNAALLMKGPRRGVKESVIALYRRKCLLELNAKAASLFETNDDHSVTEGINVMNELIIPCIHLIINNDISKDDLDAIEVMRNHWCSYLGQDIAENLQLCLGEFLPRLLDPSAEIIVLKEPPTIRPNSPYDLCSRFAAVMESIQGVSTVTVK
# How it was run: as §1
# USP24, sequence (Q9UPU5 whole entry): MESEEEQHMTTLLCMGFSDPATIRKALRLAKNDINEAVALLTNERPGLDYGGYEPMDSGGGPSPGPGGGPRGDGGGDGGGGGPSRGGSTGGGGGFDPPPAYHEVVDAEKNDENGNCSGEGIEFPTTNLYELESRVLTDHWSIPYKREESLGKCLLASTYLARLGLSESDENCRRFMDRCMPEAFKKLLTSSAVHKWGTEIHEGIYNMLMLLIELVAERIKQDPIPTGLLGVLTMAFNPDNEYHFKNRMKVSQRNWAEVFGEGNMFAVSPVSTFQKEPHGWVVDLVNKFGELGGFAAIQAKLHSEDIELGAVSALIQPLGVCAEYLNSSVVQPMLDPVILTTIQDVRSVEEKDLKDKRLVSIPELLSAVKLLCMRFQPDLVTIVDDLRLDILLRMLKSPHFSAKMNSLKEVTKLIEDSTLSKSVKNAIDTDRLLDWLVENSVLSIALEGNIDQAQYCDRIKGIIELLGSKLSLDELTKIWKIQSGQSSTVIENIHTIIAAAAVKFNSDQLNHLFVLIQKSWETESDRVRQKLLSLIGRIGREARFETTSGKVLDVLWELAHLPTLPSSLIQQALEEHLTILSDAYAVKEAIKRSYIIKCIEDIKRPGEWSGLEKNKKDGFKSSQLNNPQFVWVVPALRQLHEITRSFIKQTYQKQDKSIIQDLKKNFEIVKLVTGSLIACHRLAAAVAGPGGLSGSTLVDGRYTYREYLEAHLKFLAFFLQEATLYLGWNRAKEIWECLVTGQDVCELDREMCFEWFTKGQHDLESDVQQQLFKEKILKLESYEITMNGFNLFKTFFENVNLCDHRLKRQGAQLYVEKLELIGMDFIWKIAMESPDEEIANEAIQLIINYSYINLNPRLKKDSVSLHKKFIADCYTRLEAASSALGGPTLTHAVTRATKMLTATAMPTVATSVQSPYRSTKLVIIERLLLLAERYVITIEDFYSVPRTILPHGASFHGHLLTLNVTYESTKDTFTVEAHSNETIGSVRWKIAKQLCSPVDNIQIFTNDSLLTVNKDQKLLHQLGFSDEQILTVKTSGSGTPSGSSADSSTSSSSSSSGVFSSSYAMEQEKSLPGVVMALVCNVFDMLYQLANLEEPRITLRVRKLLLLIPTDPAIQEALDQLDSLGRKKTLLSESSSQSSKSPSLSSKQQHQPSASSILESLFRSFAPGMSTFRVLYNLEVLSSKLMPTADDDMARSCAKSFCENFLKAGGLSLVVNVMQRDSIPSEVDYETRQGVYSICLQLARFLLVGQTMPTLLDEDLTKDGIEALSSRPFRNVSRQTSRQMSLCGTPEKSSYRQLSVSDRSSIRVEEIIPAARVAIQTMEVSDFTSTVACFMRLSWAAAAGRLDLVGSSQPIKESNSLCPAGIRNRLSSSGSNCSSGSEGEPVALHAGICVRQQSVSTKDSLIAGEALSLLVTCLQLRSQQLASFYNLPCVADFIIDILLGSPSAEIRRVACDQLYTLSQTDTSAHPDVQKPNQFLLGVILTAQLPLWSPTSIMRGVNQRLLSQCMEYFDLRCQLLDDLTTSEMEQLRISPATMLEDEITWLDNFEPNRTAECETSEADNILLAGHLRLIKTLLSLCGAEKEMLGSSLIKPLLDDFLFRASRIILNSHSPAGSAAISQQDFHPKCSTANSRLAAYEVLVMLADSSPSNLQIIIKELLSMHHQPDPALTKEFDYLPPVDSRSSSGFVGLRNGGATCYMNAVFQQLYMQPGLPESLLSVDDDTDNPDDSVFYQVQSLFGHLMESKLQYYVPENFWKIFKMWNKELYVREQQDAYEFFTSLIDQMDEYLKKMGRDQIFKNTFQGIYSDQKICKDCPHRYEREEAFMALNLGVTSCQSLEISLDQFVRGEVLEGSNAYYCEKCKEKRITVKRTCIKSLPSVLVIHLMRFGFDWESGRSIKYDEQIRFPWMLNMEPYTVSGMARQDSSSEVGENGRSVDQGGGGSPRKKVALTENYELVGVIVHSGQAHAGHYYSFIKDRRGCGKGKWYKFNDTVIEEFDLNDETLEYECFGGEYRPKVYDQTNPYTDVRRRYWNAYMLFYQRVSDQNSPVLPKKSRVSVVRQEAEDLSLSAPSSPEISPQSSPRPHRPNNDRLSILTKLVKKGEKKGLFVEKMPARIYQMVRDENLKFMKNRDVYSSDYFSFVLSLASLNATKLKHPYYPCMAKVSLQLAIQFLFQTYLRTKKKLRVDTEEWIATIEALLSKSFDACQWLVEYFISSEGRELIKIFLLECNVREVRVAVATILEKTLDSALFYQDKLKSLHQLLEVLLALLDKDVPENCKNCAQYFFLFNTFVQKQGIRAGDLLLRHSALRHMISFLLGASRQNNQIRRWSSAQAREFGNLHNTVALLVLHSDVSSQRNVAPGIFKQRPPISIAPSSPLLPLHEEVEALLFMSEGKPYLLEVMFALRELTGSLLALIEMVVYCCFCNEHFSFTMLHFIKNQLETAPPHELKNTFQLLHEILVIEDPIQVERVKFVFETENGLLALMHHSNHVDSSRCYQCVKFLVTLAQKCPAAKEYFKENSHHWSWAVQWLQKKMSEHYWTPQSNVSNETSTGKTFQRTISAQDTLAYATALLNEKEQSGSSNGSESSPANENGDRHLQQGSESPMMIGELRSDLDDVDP
structure (smiles),measurement,setting,value
O=C(CCl)Nc1cc2c(cc1Cl)OCCCO2,log2 ratio of Biotin-Ahx-Ub-VS probe labelling,USP19,0.113
same,log2 ratio of Biotin-Ahx-Ub-VS probe labelling,USP22,0.133
same,log2 ratio of Biotin-Ahx-Ub-VS probe labelling,USP24,0.00346
same,log2 ratio of Biotin-Ahx-Ub-VS probe labelling,USP25,-2.47 (active)
same,log2 ratio of Biotin-Ahx-Ub-VS probe labelling,USP28,-1.92 (active)
